Consider 46 sequences from publication PMC7819943, “Rice protein-binding microarrays: a tool to detect cis-acting elements near promoter regions in rice”.

Over roughly 68,000 sequences, “fluorescence intensity (a.u.)” has its median near 9,100; the highest 2% begin near 16,000. What follows is part of a selection rich in the highest values, with near analogues and random picks from the rest.

Sequence of OsWRKY34 (Q0JBA9 entry or part of it): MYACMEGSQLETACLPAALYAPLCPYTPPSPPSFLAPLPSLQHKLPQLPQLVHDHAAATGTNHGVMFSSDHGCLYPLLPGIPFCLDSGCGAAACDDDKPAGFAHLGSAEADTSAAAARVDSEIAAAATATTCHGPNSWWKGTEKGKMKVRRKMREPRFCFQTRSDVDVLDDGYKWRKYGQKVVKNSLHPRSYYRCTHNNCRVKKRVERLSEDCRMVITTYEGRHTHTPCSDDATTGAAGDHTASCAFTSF

This assay concerns the target OsWRKY34 (Oryza sativa, UniProt Q0JBA9 1-250). Description: protein-binding microarray (RPBM); PBS, 2% BSA, 51.3 ng/ul salmon testes DNA, 50 uM zinc acetate, 200 nM TF, 25 C, 1 h; high values mean tight binding. Particulars: protein: recombinant; tags: N-terminal polyhistidine and DsRed monomer fusion (pET32a); label: CyDye5-dUTP incorporated in the synthesized complementary strand; 3' TTTTT single-stranded linker to array surface; dsDNA, one strand shown. The method, boiled down: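 A custom Agilent array was converted to double-stranded form by primer extension with Cy5-dUTP and blocked with 2% BSA. Protein at 200 nM in PBS with 2% BSA, salmon testes DNA and 50 µM zinc acetate was applied for 1 h at 25 °C, followed by washing. The proteins were polyhistidine–DsRed N-terminal fusions of transcription factors, expressed in E. coli BL21-CodonPlus and Ni–NTA-purified. The binding signal is per-feature fluorescence intensity (arbitrary units) from an Axon 4000B scanner.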
Turning to “TACCGAACCTTTGGCATATTGACCCTTTTGGCCTTTTATACGGAGTCACCTAGTGCAG”, the binding signal is 12200 fluorescence intensity (a.u.). The same measure for “GGATGCTCTTGTGTTCTTGTTGTTGATTTGTATTGTGGATCGGAGTCACCTAGTGCAG”: 8240 fluorescence intensity (a.u.); for “ACACCGTTGACTTTTTAGCACGTGTTTGACCGTTCACCTTCGGAGTCACCTAGTGCAG”: 26900 fluorescence intensity (a.u.); for “CGGGGAGGAGGGAGGAATAAATACGTCCTAGTCGATCAGCCGGAGTCACCTAGTGCAG”: 8150 fluorescence intensity (a.u.). As for “GTCCAGGTTGGTTTTCATGGGTCGAGTGGCATCAGATGGGCGGAGTCACCTAGTGCAG”, the figure is 10100 fluorescence intensity (a.u.); as for “GCCTTTTTTCCTTTGTCTTTTTCCGGCCCGCGTTCTTTTTCGGAGTCACCTAGTGCAG”, 17400 fluorescence intensity (a.u.); as for “GGCCGGGGAGGGAGGGGCGCCGTCGTCCTGCTGCATCCTGCGGAGTCACCTAGTGCAG”, 20700 fluorescence intensity (a.u.). As for “GCAACCAACATCCCGGCGGCGAGCTCGTACGTACCAAATCCGGAGTCACCTAGTGCAG”, the figure is 10800 fluorescence intensity (a.u.); as for “TGGTGTCTCATAATTCTCTACATGGTATCAAATACTGGTTCGGAGTCACCTAGTGCAG”, 9610 fluorescence intensity (a.u.). Consider “AAAAAAATCTCGTTGTTACTGTCTATAGATCACTATATTACGGAGTCACCTAGTGCAG”, for which the binding signal was 8570 fluorescence intensity (a.u.). For the sequence “ATCCTAAAATGTTTGACACCATTGACTTTTTTAAAAATGTCGGAGTCACCTAGTGCAG”, the binding signal is 8790 fluorescence intensity (a.u.). “TCCTCTTCTTCTTCTTCTTCTTCTCGTGGGTGCAAGAAGCCGGAGTCACCTAGTGCAG”: the binding signal was 8380 fluorescence intensity (a.u.). As for “ACACTTGGCATTAATCTAATTTAACTTTTTTTTCTTTATCCGGAGTCACCTAGTGCAG”, the figure is 8440 fluorescence intensity (a.u.); as for “ACCTGACGGCCCAACCAGGCGACCGCTCTCTCCGTTTTCCCGGAGTCACCTAGTGCAG”, 8070 fluorescence intensity (a.u.); as for “TTCATCGTAAACGTTACTTCTCGTTATAAATTGATTTTTTCGGAGTCACCTAGTGCAG”, 10100 fluorescence intensity (a.u.).

For “CTCGTCACTCGTCTCGTCTCGCACAGTCGCAGCTGCTGCGCGGAGTCACCTAGTGCAG”, the binding signal was 8390 fluorescence intensity (a.u.).

Take “CGTCGAACGTCCACTACCATCCTCTTGTTAATCCCGCAAACGGAGTCACCTAGTGCAG”: the binding signal is 8060 fluorescence intensity (a.u.). In the case of “TCTTCACATGCTATTTTGTGTTATTCTTGCCTATAAATGACGGAGTCACCTAGTGCAG”, the binding signal is 8310 fluorescence intensity (a.u.). As for “CTCCTGCTTCTCTGTTCTTTCCATTCTCCTCCTTTTTTTCCGGAGTCACCTAGTGCAG”, the figure is 14600 fluorescence intensity (a.u.); as for “ATATCTGTTTTTACGGTTCGAGGACGTTTTTATATCCGATCGGAGTCACCTAGTGCAG”, 8940 fluorescence intensity (a.u.); as for “TTAACTTTTTAGTACGTGTTTGACCATTCGTATTATTCAACGGAGTCACCTAGTGCAG”, 9020 fluorescence intensity (a.u.). As for “ACCTCTGTTTTTAATAGATGACGTGTCGTTGACTTTTTATCGGAGTCACCTAGTGCAG”, the figure is 13300 fluorescence intensity (a.u.); as for “TGTTTGACACCGTTGACTTTTTAGTCGTGTTTGACCATTCCGGAGTCACCTAGTGCAG”, 24400 fluorescence intensity (a.u.); as for “GTTTGACACCGTGGACTTTTTTAAATATGTTTGACCATTCCGGAGTCACCTAGTGCAG”, 11800 fluorescence intensity (a.u.). On to “GACACCGTTGACTTTTTAAGTACGTGTTTGACCATTCGTCCGGAGTCACCTAGTGCAG”, for which the binding signal is 43700 fluorescence intensity (a.u.).

As for “CATCGTTGAACTTTATCGTGCCCTTCACACCATTCCGTCGCGGAGTCACCTAGTGCAG”, the binding signal is 8130 fluorescence intensity (a.u.). As to “GCTATACATCTTTCCACTACTTCTCCTCAGCTCGCTTTCCCGGAGTCACCTAGTGCAG”, the binding signal is 8130 fluorescence intensity (a.u.). As for “GATTCCTTCCTTTTGTTTTTGGGCCGAATTCTCCTTCTTTCGGAGTCACCTAGTGCAG”, the figure is 13000 fluorescence intensity (a.u.); as for “GGCTGTTGGGTTTGTGGGCTTGTGCTAGGCGTCCCAGCTACGGAGTCACCTAGTGCAG”, 17800 fluorescence intensity (a.u.). “GATTTTTAGTGAATATAATGAAATTTCATAGGGGAGGGGCCGGAGTCACCTAGTGCAG”: the binding signal is 8930 fluorescence intensity (a.u.). As for “TTCGCCGTGTTACTGTAGCTCAAATCTCTAGCTTCCCCAACGGAGTCACCTAGTGCAG”, the figure is 9240 fluorescence intensity (a.u.). The same measure for “TCTTGATTTTTGCATTAGTAGTAGTTGCGTCTTATATTTTCGGAGTCACCTAGTGCAG”: 12100 fluorescence intensity (a.u.); for “TTTATTAAACCTAGTTAATCCATTGTTAGCAAATATTTAACGGAGTCACCTAGTGCAG”: 23300 fluorescence intensity (a.u.); for “CCTCCGTTTCAAAATATTTGACACCGTTGACTTTTTAGTACGGAGTCACCTAGTGCAG”: 14100 fluorescence intensity (a.u.). With “TTAATGTATGACACTGTTGACTTTTTTTCCAACGTTTGACCGGAGTCACCTAGTGCAG”, the binding signal was 21900 fluorescence intensity (a.u.).

“TGGGGTTGAGGGAGGGTGCCGCGGGTGGCTGGCGGAGGACCGGAGTCACCTAGTGCAG”: the binding signal is 10600 fluorescence intensity (a.u.). The same measure for “GCTTTATCGTGCAAACACCTAAGCTGATAAAGGCAAAGGTCGGAGTCACCTAGTGCAG”: 23200 fluorescence intensity (a.u.); for “GGGCGGAGAGTTGGGGTTTGGGTTGGTGGCGGTGGGCCGGCGGAGTCACCTAGTGCAG”: 14800 fluorescence intensity (a.u.). As for “ACCATTGATTTTTCAGTACGTGTTTGACCATTCGTCTTATCGGAGTCACCTAGTGCAG”, the figure is 13300 fluorescence intensity (a.u.); as for “GTGCAGTTGTCTTCTTCTGTTCTTTGGTCATATAGTAGTTCGGAGTCACCTAGTGCAG”, 14900 fluorescence intensity (a.u.). On to “TTTGCGGGTGGAGTTTTTTAAGTTTTTGGATTTCCTGTTTCGGAGTCACCTAGTGCAG”, for which the binding signal was 11700 fluorescence intensity (a.u.). For “CGGAGGGGTTGGGCTTGCGGGCGGCGTGTACCTTGTGCACCGGAGTCACCTAGTGCAG”, the binding signal was 9410 fluorescence intensity (a.u.). The same measure for “CTCTCTCTATCCATCTCTTTCTCTCTCTCTTACACAACAACGGAGTCACCTAGTGCAG”: 8150 fluorescence intensity (a.u.). Regarding “ACGTGTCGTTGACTTTTTATCACACGTTTAGCCATTCGTCCGGAGTCACCTAGTGCAG”, the binding signal is 30200 fluorescence intensity (a.u.). As for “TAACACCGTTGACTTTTTAGCTCATGTTTGACCATTCGTCCGGAGTCACCTAGTGCAG”, the figure is 27400 fluorescence intensity (a.u.); as for “GGAGGCATGATGGCGGCATGGTGGAGGGTGGGGTGACGTGCGGAGTCACCTAGTGCAG”, 12000 fluorescence intensity (a.u.).
